In the library only some 2.1% were active in any assay of this set; here they are far more common.
TDP-43 yeast inh – qHTS of TDP-43 Inhibitors | AID 652104, 2013 | 1.8% of 410,000 active | TDP-43 expressing yeast growth rescue, BacTiter-Glo, 24 h | Potency, µM (top dose mostly 46.1 µM), inactives show at the highest dose growth rescue (activation), usual class: activators; further: % of control where 0% means no effect; nearly all actives have a fitted effect of over 50% in size
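Luminescence from BacTiter-Glo reports growth of TDP-43-expressing yeast after 24 hr at 30 deg C with compound. Cells were raffinose-pregrown to mid-log, then seeded in galactose medium at OD600=0.02.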
Abeta rescue – qHTS for compounds that reverse cellular toxicity of Amyloid beta (A-beta) peptide in yeast: Primary Screen; yeast expressing A-beta42, growth rescue, OD600, 48 h; response scale: 0% DMSO, 100% iron-clioquinol control; Potency, µM (top dose mostly 46.1 µM), most hits filed as activators; 0.063% of 410,000 active; further: nearly all actives have a fitted effect of over 55% in size
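Yeast A-beta toxicity model in growth medium with pinned compounds, 48 h at 30 C; growth read as absorbance at 600 nm. Normalized to FeCl3/clioquinol equimolar mix (positive) and DMSO (negative).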
aSyn yeast inh – qHTS of alpha-syn Inhibitors. Yeast expressing alpha-synuclein, growth rescue, BacTiter-Glo, 24 h. Potency, µM (highest dose often 46.1 µM), for inactives: at the top dose growth rescue (activation), actives largely listed as activators. 0.14% of 370,000 active. AID 652106, 2013; further: % of control where 0% means no effect; nearly all actives have a fitted effect of over 65% in size
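Screening used galactose-induced yeast with toxic alpha-synuclein levels, exposed to compound for 24 hr at 30 deg C. Cell growth, read with BacTiter-Glo luminescence, gave the measured signal.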
FUS suppressor – qHTS for Suppressors of FUS Proteinopathy: Primary screen using FUS-linked yeast assay; S. cerevisiae FUS-expressing, growth rescue, OD600, 24 h; Potency, µM (doses to about 76.6 µM), usual class: activators; 0.24% of 390,000 active; AID 1347120, 2019;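 further: plate controls were DMSO vehicle for no effect and reference control for full effect; nearly all actives have a fitted effect of over 55% in size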
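Yeast expressing FUS under galactose induction, OD 0.005 in 2% galactose medium; compounds in a dilution series, 24 h at 30C. Growth rescue by absorbance at 600 nm; CP55940 positive control, DMSO negative.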
Numbers without * were called inactive; i = inactive; ? = inconclusive; / = no result shown. The call rests on the fitted dose curve; in most records, active means well fitted curve in the direction sought with a large enough effect; inconclusive means small, poorly fitted or top-dose-only effect, or another doubt; inactive means no such curve, though single readings can be large; an effect the other way counts as inactive or inconclusive. Potency means the concentration at half of the fitted maximal effect.

SMILES | TDP-43 yeast inh | Abeta rescue | aSyn yeast inh | FUS suppressor
Cc1cc(C(=O)COc2cccnc2[N+](=O)[O-])c(C)n1Cc1cccs1 | -18.1% | i | 3.8% | i
COc1ccc(C(=O)Nc2cc(OC)cc(OC)c2)cc1 | 29.3% | i | -7.5% | i
CCc1c(-c2n[nH]c(=S)n2Cc2ccccc2)csc1C | 11.2µM* | i | -3.6% | i
CCn1c2ccccc2c2nc3ccccc3nc21 | 10µM* | i | -5.1% | i
CCOC(=O)c1cnc2ccc(OCC)cc2c1N(C)Cc1ccccc1 | 22.4µM* | i | 14.4% | i
COc1ccc(-c2nc(C)c(CCNS(=O)(=O)c3ccc(F)cc3)s2)cc1OC | ? | i | 6.5% | i
CCOC(=O)c1ccc(NC(=O)C2CCCN(c3cnccn3)C2)cc1 (configuration not stated) | 20µM* | i | ? | i
COc1ccc(C2CC(=O)c3cnc(NC(=O)c4ccccc4OC)nc3C2)c(OC)c1 (configuration not stated) | 17.8µM* | i | 13.8% | i
OCc1cn(-c2ccccc2)nc1-c1cccnc1 | 7.9% | i | -0.3% | i
COc1ccc(OC)c(NC(=O)c2ccc(OC3CSC3)cc2)c1 | 12.6µM* | ? | -10.1% | i
CN(C)c1cccc(/C=C2\CC3(OC(=O)c4ccco4)CCCN2C3)c1 (configuration not stated) | / | / | / | i
CCOC(=O)c1nc(N2CCN(C(=O)OCC)CC2)c2c3c(sc2n1)CCCC3 | -14.2% | i | 15.8µM* | i
Brc1ccc(Oc2nsnc2N2CCOCC2)cc1 | 11.2µM* | i | -5.9% | i
O=C(c1cccc(F)c1)N1CCCC(c2nc(-c3cccs3)no2)C1 (configuration not stated) | / | / | / | i
COc1ccc(C2C(C(=O)N3CCC(C)CC3)CC(=O)N2c2ccc(OC)cc2)cc1 (configuration not stated) | / | / | / | i
O=S(=O)(c1ccccc1Cl)N1CCCC1c1nc(-c2ccccc2Cl)no1 (configuration not stated) | 14.1µM* | i | 15.9% | i
O=S1(=O)CCOC[C@H](Cc2ccccc2)N1Cc1cccc(Cl)c1 | ? | i | 17.1% | i
CCS(=O)(=O)c1oc(-c2ccc(F)cc2)nc1S(=O)(=O)c1ccc(Br)cc1 | 28.2µM* | i | / | i
C1=CN2CC=Cc3cc(/C=C/c4ccnc5ccccc45)cc(c32)C1 | / | / | -20.9% | /
COc1ccc(S[C@]2(C(=O)N(C)C)CC(=O)N(c3ccccc3)[C@@H]2c2ccc(OC)cc2)cc1 | / | / | / | i
Cc1ccc(NC(=O)c2cc(C(C)(C)C)nn2Cc2ccccc2)cc1 | 26.5% | i | -15.2% | i
COc1cc(CNc2ncnc3c2ncn3[C@H]2CN(Cc3cccc4ccccc34)C[C@@H](CO)O2)cc(OC)c1OC | 0.7% | i | 3.3% | 28.2µM*
Cc1cc(/C([O-])=C(/C(=S)Nc2ccc(F)cc2)[n+]2ccccc2)c(C)n1-c1ccc(F)cc1 | -17.1% | i | -0.2% | ?
Cc1nc(Cl)sc1C(=O)Nc1ccc(F)cc1 | 2.7% | i | -1.8% | i
Cc1ccc(NC(=O)c2cnn(-c3ccccc3)c2C)cc1C | ? | i | -17.7% | i
SMILES | TDP-43 yeast inh | Abeta rescue | aSyn yeast inh | FUS suppressor
FC(F)(F)c1ccccc1C1=CC(c2ccccc2)n2ncnc2N1 (configuration not stated) | 17.8µM* | i | -1.4% | i
Clc1ccc(OCc2nn3c(-c4ccco4)nnc3s2)cc1 | 17.8µM* | i | -2.8% | i
CCC1CCCCN1S(=O)(=O)c1ccc2c(c1)CCN2C(=O)C1CCC1 (configuration not stated) | 35.5µM* | i | 8.3% | i
C=CCC[C@H](Cc1ccc(F)cc1)C(=O)OC[C@H](Cc1c[nH]c2ccccc12)NC(=O)[C@@H](CC=C)CC(=O)N(CCO)Cc1ccccc1 | 12.9% | i | 1.8% | 15.8µM*
CC1=C(C(=O)N2CCOCC2)CC(CC(=O)NC2CCCCC2)C(=O)N1Cc1ccc(C(C)(C)C)cc1 (configuration not stated) | ? | i | 3.55µM* | i
Cc1c(C)n(C)c2ccc(C(=O)N3CCN(c4ccccn4)CC3)cc12 | 16.9% | i | 5.3% | i
CC(=O)c1ccc(NC(=O)NC2CCCCN(Cc3cccc(Cl)c3)C2=O)cc1 (configuration not stated) | / | / | / | i
CC(C)c1ccc(N(C)C(=O)Cc2c(C(=O)O)n(C)c3ccccc23)cc1 | 28.2µM* | i | 9.9% | i
COc1cccc2c(NCc3ccccc3)nc(-n3c(N)nc4ccccc43)nc12 | / | / | / | i
CC(C)(C)NCC(=O)N/N=C/c1ccc(OCc2ccccc2)cc1 | 22.4µM* | i | 3.8% | i
O=C(Nc1ccc(F)cc1F)C1CCN(c2nnc(-n3cccc3)s2)CC1 | / | / | / | i
Cc1ccsc1C(=O)Nc1n[nH]c(C(F)(F)F)n1 | 35.5µM* | i | 7.7% | i
N#CCC[C@@H]1CC[C@]2(CCCN(C(=O)c3cccnc3)C2)O1 | / | / | / | i
CCOC(=O)[C@]12CCCC=C1N(CCCOC)C(=O)[C@@H]2CC(=O)N1CCCC1 | / | / | / | i
Cc1ccc(NC(=O)c2ccc(NC(=O)C3CCCC3)cc2)c(C)c1 | / | / | 0.5% | /
C[C@H]1[C@@H](NC(=O)C#Cc2ccccc2)CC[C@@]23CCCN2C(=O)CCC[C@@H]13 | / | / | / | i
CCSc1nc(N)nc(-c2cccs2)c1C#N | 22.4µM* | i | -17.7% | i
COc1cc(C=Nn2c(-c3cc(-c4ccccc4)n[nH]3)n[nH]c2=S)ccc1OC(C)=O | / | / | / | i
CCOc1cc(C2NN=C(c3ccccc3)S2)ccc1OCc1ccccc1Cl (configuration not stated) | 10µM* | i | 3.1% | i
c1ccc(-c2ccc(C3=Nn4c(nnc4-c4ccccn4)SC3)cc2)cc1 | / | / | / | i
O=C(C1CCN(c2ncnc3c2sc2cccc(F)c23)CC1)N1CCN(Cc2ccccc2)CC1 | / | / | / | i
CCCn1c(N2CCC(Cc3ccccc3)CC2)nc2c1c(=O)[nH]c(=O)n2C | 22.4µM* | i | 17.2% | i
NNC(=O)C1COc2cc3ccccc3cc2O1 (configuration not stated) | 24.1% | i | -1.2% | i
Cc1c(-c2ccccc2)sc2nc[nH]c(=S)c12 | 15.8µM* | ? | -4.1% | i
Cc1ccc(C(=O)NCCNc2ccc([N+](=O)[O-])cc2C(F)(F)F)cc1 | 9.4% | i | -1.4% | i
O=C(Oc1ccc(Cl)cc1)c1ccc(N2CCOCC2)c([N+](=O)[O-])c1 | -6.4% | i | 0.5% | /
COc1ccc(Nc2nnc(SCC3CCCCO3)s2)cc1 (configuration not stated) | 11.2µM* | i | -18.3% | i
